Results reported in PubChem BioAssay AID687016 (The Scripps Research Institute Molecular Screening Center, 2013).
About 2,800 (0.76%) of roughly 370,000 compounds were called active. The list comes from a sample in which actives are over-represented; it also holds similar structures and randomly drawn compounds. A number with no mark means an inactive call. Cut-off read from the data, not from the text of the source: active = inhibition above about 21%; inactive = the rest.

What follows are molecules tested against E3 ubiquitin-protein ligase UHRF1 (Homo sapiens) (UniProt Q96T88) (assay: blockers of UHRF1 binding to methyl-oligo – biochemical, TR-FRET, human UHRF1, single concentration, counter-screen for MBD2 inhibitor project, primary screen (AID 687016;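 note: UHRF1 SRA domain binding a hemimethylated CpG hairpin DNA probe; 0% = median of test compound wells and 100% = reference inhibitor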)). Details: UHRF1 binding to methylated oligo, at 4.4 µM, stronger effect = higher value.
E3 ubiquitin-protein ligase UHRF1 (Homo sapiens), sequence (Q96T88 whole entry, looked up, the tested form may be a part): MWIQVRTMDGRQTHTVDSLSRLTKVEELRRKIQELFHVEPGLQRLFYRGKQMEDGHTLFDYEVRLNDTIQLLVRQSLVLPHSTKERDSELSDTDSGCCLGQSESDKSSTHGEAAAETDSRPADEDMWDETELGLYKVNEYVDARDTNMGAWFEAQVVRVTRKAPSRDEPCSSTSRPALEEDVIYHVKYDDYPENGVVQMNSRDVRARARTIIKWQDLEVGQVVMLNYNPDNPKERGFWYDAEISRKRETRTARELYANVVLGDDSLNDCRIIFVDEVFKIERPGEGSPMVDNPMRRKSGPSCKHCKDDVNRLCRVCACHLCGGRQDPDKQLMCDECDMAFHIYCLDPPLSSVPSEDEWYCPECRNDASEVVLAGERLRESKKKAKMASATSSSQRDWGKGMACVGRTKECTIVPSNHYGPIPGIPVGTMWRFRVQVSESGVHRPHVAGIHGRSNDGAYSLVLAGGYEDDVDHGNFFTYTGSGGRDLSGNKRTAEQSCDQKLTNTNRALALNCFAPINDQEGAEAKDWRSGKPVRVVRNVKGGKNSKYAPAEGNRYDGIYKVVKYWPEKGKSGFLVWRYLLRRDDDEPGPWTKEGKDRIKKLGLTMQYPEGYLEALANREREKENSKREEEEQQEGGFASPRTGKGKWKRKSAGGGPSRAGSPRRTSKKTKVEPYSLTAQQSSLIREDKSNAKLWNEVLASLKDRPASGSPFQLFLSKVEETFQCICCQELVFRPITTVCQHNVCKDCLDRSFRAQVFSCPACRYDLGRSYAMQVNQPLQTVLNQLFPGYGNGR

| SMILES | inhibition |
| --- | --- |
| CCCCNC(=O)C[C@H]1C(=O)N(Cc2ccc(OC)cc2)C2=CCCC[C@@]21C(=O)OCC | 5.53% |
| CC(CCN1CCC(C(O)(c2ccccc2)c2ccccc2)CC1)Oc1ccc(Cl)cc1 (stereo not given) | 1.4% |
| Cc1ccc2nc3c(cc(C(=O)NCCc4ccccc4)c(=N)n3CC3CCCO3)c(=O)n2c1 (stereo not given) | -6.46% |
| O=C(NCCC1=CCCCC1)C1CCN(S(=O)(=O)c2ccc(Cl)s2)CC1 | -0.71% |
| COc1ccc(-n2c(SCC(=O)Nc3ccc4cn[nH]c4c3)nnc2-c2cccnc2)cc1 | 0.56% |
| C[C@@H]1Cn2cnc(C(=O)Nc3ccc(CNC(=O)OC(C)(C)C)cc3)c2C(=O)N1 | 2.17% |
| COc1ccccc1C(=O)NC1CCCCN(C(C)C)C1=O (stereo not given) | 2.58% |
| COc1ccc2[nH]c3c(C)c4cc[n+](C)cc4c(C)c3c2c1 | 92.9% (active) |
| O=C(OCC#CCSc1nnc(-c2ccco2)o1)c1ccc(F)cc1 | -3.52% |
| Cc1cccc(NC(=O)CSc2nnc(CCNC(=O)OC(C)(C)C)o2)c1C | 2.63% |
| C=CCN1C(=O)[C@@H](CC(=O)N2CCN(C(=O)c3ccco3)CC2)[C@]2(C(=O)OC)CCCCC=C12 | 1.46% |
| O=C(Cn1cnc2c(nnn2Cc2ccc(F)cc2)c1=O)NCc1ccc2c(c1)OCO2 | 21.8% (active) |
| COC(=O)[C@]1(C#N)CC(=O)N(CC2CCCCC2)[C@@H]1c1ccccc1 | 5.42% |
| C=C1C(C(C)C)N(C)C2=NC(c3ccccc3)CC(=O)N12 (stereo not given) | -0.97% |
| Cc1cc(C)c2nc3nc(C)cc(C)c3c(N)c2c1 | 26.9% (active) |
| COC(=O)c1ccccc1-n1cc(COC(=O)NCCc2ccccc2)nn1 | 0.82% |
| CC(Cc1cccs1)NC(=O)c1cccc(Cl)c1 (stereo not given) | -1.41% |
| O=S(=O)(c1ccccc1)N1CCC(c2nc3ccccc3o2)CC1 | -2.1% |
| COc1ccc(N2CCN(C(=O)c3cccs3)CC2)cc1 | -7.02% |
| CC(=O)Nc1ccc(OC[C@@H](O)CN2CCC(C(O)(c3ccccc3)c3ccccc3)CC2)cc1 | 1.32% |
| CC(=O)C1(C(=O)Nc2nccs2)CC(c2ccccc2C(F)(F)F)=NO1 (stereo not given) | -0.55% |
| O=C(Nc1ccccc1)N1CCN(Cc2nc3ccccc3c(=O)[nH]2)CC1 | 0.95% |

| SMILES | inhibition |
| --- | --- |
| Nc1ncnc2c1ncn2[C@@H]1O[C@H](C(=O)N2CCSC2)[C@@H](O)[C@H]1O | 2.48% |
| Clc1ccc(-n2c(SC/C=C/c3ccccc3)nnc2-c2ccco2)cc1 | 0.89% |
| Cc1ccccc1NC(=O)CN1C(=O)N/C(=C\c2cccn2-c2cccc(C(=O)O)c2)C1=O | 74.8% (active) |
| Cc1ccc(S(=O)(=O)NCCSC(C)(C)C)cc1 | -0.21% |
| O=C(CSc1nnc(-c2ccccn2)n1-c1ccc(Cl)cc1)Nc1ccccc1-c1ccccc1 | -0.44% |
| CCN(Cc1ccccc1)C(=O)CSc1nc(C)cc2c1C(=O)OC2 | 26% (active) |
| O=C(c1ccc(C(F)(F)F)cc1)C1CCCN(C(=O)c2csnn2)C1 (stereo not given) | 0.31% |
| Cc1ccc(C(=O)COC(=O)CCCC(=O)NC2CCCCC2)cc1[N+](=O)[O-] | 48.1% (active) |
| COC(=O)[C@@]12CCCCC3=C1N(CCC3)C(=O)[C@H]2CC(=O)NCc1cccc2ccccc12 | -1.21% |
| CCCCn1c(N)c(N(CC(C)C)C(=O)c2cnc(C)cn2)c(=O)[nH]c1=O | -0.01% |
| CN(C)Cc1cn(-c2ccc(-c3noc4c3C(=O)N(CC(=O)N3CCOCC3)CC4)cc2)nn1 | 2.67% |
| CCCCCCCCOC1OC(CO)C(O)C(O)C1NC(C)=O (stereo not given) | 0.97% |
| CC1CCN(C(=O)c2ncn3c2C(=O)N[C@@H](C)C3)CC1 | 22.7% (active) |
| COc1cc2[nH]c(=S)n(Cc3ccc(C)o3)c(=O)c2cc1OC | -2.92% |
| O=S1(=O)c2c(cccc2N2CC[C@H](O)C2)O[C@@H]2CCN1C2 | 1.23% |
| O=C(CSc1nnc(-c2ccccn2)n1-c1ccccc1)Nc1ccc2cn[nH]c2c1 | -1.24% |
| CCN(C(=O)COC(=O)c1cc(S(=O)(=O)N2CCc3ccccc32)ccc1OC)C1CCS(=O)(=O)C1 (stereo not given) | -0.66% |
| CCCCN(C)Cc1c(C)[nH]c2ccc(Cl)cc2c1=O | 27% (active) |
| Cc1cccc(NC(=O)C2CCCN(C(=O)Nc3ccc(F)cc3)C2)c1C (stereo not given) | 10.2% |
| CCOc1ccc(NC(=O)COc2ccc(S(=O)(=O)N3CCCC3)cc2)cc1 | 1.66% |
| CC(=O)C1=C(C)NC(=O)NC1c1ccc2c(c1)OCO2 (stereo not given) | 0.08% |
| O=C1CC[C@@H](COc2ccc3[nH]cc(-c4ccccc4)c3c2-c2ccccc2)N1 | -0.59% |

| SMILES | inhibition |
| --- | --- |
| COc1ccc(CCN2C(=O)N(c3ccc(OC)cc3)C(=O)C2CC(=O)Nc2ccc(OC)cc2)cc1 (stereo not given) | 37.7% (active) |
| COc1ccc(C)c(Cn2c(-c3nonc3N)nc3ccccc32)c1 | -5.53% |
| CC(=O)N1CCc2cc(S(=O)(=O)NCCC(=O)N3CCCC3)ccc21 | 2.88% |
| O=C(Nc1ccc(F)cc1)c1cccnc1N1CCOCC1 | -3.63% |
| Cc1cccc(C(=O)N2CCCC(Nc3ccc(C(C)C)cc3)C2)n1 (stereo not given) | 22.3% (active) |
| COc1ccc(OCC(=O)Nc2cc(C)c(Cl)cc2OC)c([N+](=O)[O-])c1 | -2.47% |
| O=C(Cc1cccs1)NCc1cccc(C(F)(F)F)c1 | 2.41% |
| OC(c1ccccc1)C(CN1CCOCC1)c1ccccc1 (stereo not given) | -2.23% |
| COc1ccc(Cn2c(=O)oc3ccccc32)cc1 | -0.71% |
| Cc1ccccc1CS(=O)(=O)Cc1ccc(C(=O)Nc2ccc(Cl)cc2)o1 | 0.04% |
| Cc1ccc(-n2c(SCC(=O)Nc3ccc(S(=O)(=O)Nc4nccs4)cc3)nnc2-c2ccccn2)cc1 | 2.8% |
| CC(=O)c1ccccc1NC(=O)COC(=O)C1COc2ccccc2O1 (stereo not given) | 6.15% |
| C=CCN1[C@H](CC(C)C)COc2cccc(N3CCCC3)c2S1(=O)=O | -0.17% |
| COc1c(C)cc(C(=O)C2CCCN(S(=O)(=O)c3c(C)noc3C)C2)cc1C (stereo not given) | 20.7% (active) |
| CCCC(C(=O)OCCN(CC)CC)(c1ccccc1)c1ccccc1 | 0% |
| C=CCc1cccc2cc(C(=O)Nc3ccc(NC(C)=O)cc3)c(=O)oc12 | 28.9% (active) |
| OCCN1CCOCCOCCN(CCO)CCN(CCO)CC1 | -0.79% |
| C=CC1=C(C(=O)O)N2C(=O)[C@@H](NC(=O)/C(=N/OCC(=O)O)c3csc(N)n3)[C@H]2SC1 | 93.7% (active) |
| Cc1ccc(-n2c(COc3ccccc3)nnc2SCC(=O)Nc2ccc3c(c2)OCCO3)cc1 | 1.6% |
| O=C(CN1CCCCC1)Nc1ccccc1C(=O)NC1CC1 | 3.15% |
| COC(=O)[C@]12C[C@H](CC(=O)NCc3ccccc3)C(=O)N(Cc3ccccc3)C1=C[C@H](COCc1ccccc1)O[C@@H]2C | 3.31% |
| O=C1OC(NC(=O)c2ccccc2)C(N2CCOCC2)=C1Cl (stereo not given) | 0.02% |

| SMILES | inhibition |
| --- | --- |
| Cc1cc([N+](=O)[O-])nn1Cc1ccc(F)cc1 | 20.9% (active) |
| O=C(CN1CCCCC1)NC(=O)Nc1ccccc1F | -2.79% |
| COc1ccc2oc(C(=O)NCc3ccco3)c(C)c2c1 | -0.64% |
| CN(C)CCNC(=O)Cc1ccc([N+](=O)[O-])cc1 | -0.93% |
| COC(=O)c1sc(N)c(C(=O)OC)c1COC(=O)CNS(=O)(=O)c1ccc(C)cc1 | -0.33% |
| COC(=O)[C@]12C[C@H](CC(=O)NCc3ccccc3)C(=O)N(CCC3=CCCCC3)C1=C[C@H](C(C)C)O[C@@H]2C1CC1 | 3.6% |
| NC(=O)c1ccc(CN2CCC(Cc3ccccc3)CC2)cc1 | -0.37% |
| O=C(Nc1ccc(Br)cc1)OCCN1C(=O)CCC12CCC(c1ccccc1)CC2 (stereo not given) | -4.19% |
| COC[C@@H]1CCCN1c1ccc2c(c1)O[C@H](C)CCN(C1CC1)S2(=O)=O | -3.33% |
| COC(=O)c1cc(S(=O)(=O)N2CCN(C(=O)C3CCCO3)CC2)cn1C (stereo not given) | -1.8% |
| CCOC(=O)N1CCN(C(=O)C[C@H]2C[C@@]3(C(=O)OC)C(=C[C@H](C(C)(C)C)O[C@@H]3C)N(Cc3ccc(Cl)cc3Cl)C2=O)CC1 | 0.78% |
| Cc1ccc(C(=O)Cn2cccn2)cc1 | 5.04% |
| COC(=O)c1ccc2nc(-c3cccc(Br)c3)c(Cc3ccc(OC)cc3C)n2c1 | 21.5% (active) |
| CCCCn1c(N)c(N(CC(C)C)C(=O)c2ccc(Br)o2)c(=O)[nH]c1=O | 0.08% |
| C[C@@H]1ON(C)[C@H]2C[C@H]3c4[nH]c5cccc(-c6ccc7c(c6)OCO7)c5c4CCN3C[C@@H]12 | 4.06% |
| COC(=O)[C@]12C[C@H](CC(=O)NCCC(C)C)C(=O)N(CCc3ccc(OC)c(OC)c3)C1=C[C@H](C(C)(C)C)O[C@@H]2C | 34.2% (active) |
| CC1CN(CCCOc2ccccc2-c2ccccc2)CC(C)O1 (stereo not given) | 1.48% |
| Cn1nccc1/C=N\NC(=O)c1ccc(Cl)cc1 | 4.97% |
| CCOC(=O)[C@]12CCCCC/C=C\1N(Cc1ccc(OC)cc1)C(=O)[C@H]2CC(=O)N1CCOCC1 | -3.09% |
